The list is not random: actives were taken first. Their share in the collection is about 3.5%.
FBW7 activator: FBW7 E3 ligase activators, primary screen, biochemical, AlphaScreen, human; AlphaScreen FBW7–phospho-cyclin E peptide binding, activator screen; normalized activity (activation), % at 26.1 µM; 650,000 tested, 0.13% active; AID 1259310, 2017; in the data active = normalized activity above about 1.9%;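 note: purified mutant Fbw7 with reduced substrate affinity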
GPR151 ag: activators of human GPR151, primary screen, cell-based, PathHunter beta-arrestin, luminescence. 650,000 tested, 1% active. activation, % at 11.2 µM. AID 1508602, 2020. PathHunter beta-arrestin GPR151 cells. G-protein coupled receptor 151 (Homo sapiens), Q8TDV0; in the data active = activation above about 4.9%
Target sequence (Q8TDV0 whole entry, looked up): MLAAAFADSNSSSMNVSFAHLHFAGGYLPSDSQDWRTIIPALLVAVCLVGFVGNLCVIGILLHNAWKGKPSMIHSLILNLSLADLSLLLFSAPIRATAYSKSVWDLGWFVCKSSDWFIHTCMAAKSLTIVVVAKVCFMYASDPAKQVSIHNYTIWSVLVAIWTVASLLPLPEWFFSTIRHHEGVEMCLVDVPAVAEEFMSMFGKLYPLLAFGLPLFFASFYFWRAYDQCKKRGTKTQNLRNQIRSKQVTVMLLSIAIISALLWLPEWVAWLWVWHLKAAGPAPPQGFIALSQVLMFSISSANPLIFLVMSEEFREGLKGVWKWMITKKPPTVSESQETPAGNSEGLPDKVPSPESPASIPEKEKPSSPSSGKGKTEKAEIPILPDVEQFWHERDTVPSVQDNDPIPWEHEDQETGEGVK
MITF primary: MITF inhibitors, primary screen, biochemical, AlphaScreen, human; AID 1259374, 2018; inhibition, % at 2.6 µM; AlphaScreen MITF homodimerization, bead proximity signal; 650,000 tested, 0.91% active; Microphthalmia-associated transcription factor (Homo sapiens), O75030; in the data active = inhibition above about 50%
TEAD-YAP block: TEAD-YAP interaction inhibition, primary screen, TEAD-YAP interaction inhibitor project, luminescence, HEK-TIYL cells | TEAD-Gal4/YAP UAS-luciferase luminescence | inhibition, % at 9.12 µM | 640,000 tested, 1.4% active | AID 1259422, 2018; in the data active = inhibition above about 32%
MITF inh conf: MITF inhibitors, retest of hits, confirmation, biochemical, AlphaScreen, triplicate | shares compounds with MITF primary | AlphaScreen MITF homodimerization, biotin/His-MITF beads | inhibition, % at 2.6 µM | 4,700 tested, 16% active;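 active = inhibition above a cutoff derived from the DMSO control wells, cut at about 28% in these data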;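 note: inhibitors lower the bead chemiluminescence by keeping MITF from dimerizing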
AS interf ctr: AlphaScreen optical interference compounds, counter-screen for MITF inhibitor project, biochemical, triplicate | 4,700 tested, 7.6% active | shares compounds with MITF primary | LysRS AlphaScreen counterscreen, signal interference | inhibition, % at 2.6 µM | AID 1259376, 2018;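 active = inhibition above a cutoff derived from the DMSO control wells, cut at about 30% in these data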
Numbers stand for hits; i = inactive; nt = no result given.

SMILES	FBW7 activator	GPR151 ag	MITF primary	TEAD-YAP block	MITF inh conf	AS interf ctr
Clc1ccc(CN2CCN(Cc3ccccn3)CC2)cc1	i	i	62.7	i	i	i
O=C(/C=C/c1cccs1)N1CCN(c2ccc(-c3ccccn3)nn2)CC1	i	i	55.9	i	103.5	100.6
COc1ccccc1N1CCN(C(=O)CN2CCN(C)CC2)CC1	i	i	54	i	i	i
CN1CCCN(Cc2cccc(Oc3ccccc3)c2)CC1	i	i	54.8	i	i	i
COc1ccc2c(c1)N(C(N)=S)C(C)(C)C=C2C	i	i	89.7	i	72.9	57.4
Cc1cc(S(=O)(=O)NCC2COC3(CCCC3)O2)ccc1F (stereo not drawn)	i	i	i	i	nt	nt
Cc1cccc2nc(CN3CCN(c4ccc(F)cc4)CC3)cn12	i	i	72	i	i	i
CCOC1(OCC)N=C(N)C2(C#N)C(c3ccc(OC)c(OC)c3)C12C#N (stereo not drawn)	i	i	i	i	nt	nt
O=C(O)CC1S/C(=N/N=C2\CSC(=O)N2)NC1=O (stereo not drawn)	i	i	92	i	84	100
COc1ccc(-c2cnc(NCCCn3ccnc3)nc2)cc1	i	i	i	i	nt	nt
COc1cccc(CN2CCN(Cc3cc(OC)cc(OC)c3)CC2)c1	i	i	80.0	i	i	i
CN(C)c1ncnc2c1nnn2Cc1ccccc1	i	i	i	i	nt	nt
COC(=O)c1cnn2c1NC(c1ccccc1)CC2C(F)(F)F (stereo not drawn)	i	i	i	i	nt	nt
CCN1CCN(CCCOc2ccc3ccccc3c2Br)CC1	i	i	61	i	i	i
COc1ccc(Cl)cc1NC(=O)CN(C)S(=O)(=O)c1ccc(Br)cc1	i	i	i	i	nt	nt
CC1CCN(C2CCN(Cc3ccc4c(c3)OCO4)CC2)CC1	i	i	54.5	i	i	i
Brc1ccc(C2C=C(c3cccs3)Nc3ncnn32)cc1 (stereo not drawn)	i	i	i	i	nt	nt
CCN(CCNCc1c(C(=O)O)n(C)c2ccccc12)c1ccccc1	i	i	i	i	nt	nt
COC(=O)CSc1nnc(-c2ccncc2)n1Cc1ccco1	i	i	i	i	nt	nt
COc1ccc(CCNSc2ccccc2[N+](=O)[O-])cc1OC	i	i	i	i	nt	nt
COc1ccc2nc(/N=C/c3cc(Br)ccc3O)sc2c1	i	i	i	i	nt	nt
COc1cccc(C(=O)Nc2nnn(C)n2)c1	i	i	i	i	nt	nt
O=C1CC(N2CCN(c3ccc(Cl)cc3)CC2)C(=O)N1CCc1ccccc1 (stereo not drawn)	i	i	53	i	i	i
CCCC(=O)NC(c1ccc2c(c1)OCO2)c1cc([N+](=O)[O-])c2cccnc2c1O (stereo not drawn)	i	i	i	i	nt	nt
O=C(O)c1ccc(-n2cccc2/C=C2/NC(=O)N(c3ccc(Cl)cc3)C2=O)cc1	i	i	55.2	i	73.9	33.8
SMILES	FBW7 activator	GPR151 ag	MITF primary	TEAD-YAP block	MITF inh conf	AS interf ctr
CC1=C(C(=O)Nc2ccc(Br)cn2)C(c2ccc(Cl)cc2)C2=C(CC(C)(C)CC2=O)N1 (stereo not drawn)	i	i	i	i	nt	nt
COc1ccc(/C=C2\C(=O)ON=C2c2ccccc2)c(OC)c1	i	i	i	i	nt	nt
COc1cc(CN2CCCC(C(=O)N3CCCCCC3)C2)cc(OC)c1OC (stereo not drawn)	i	i	61	i	i	i
COc1ccc(NS(=O)(=O)c2ccc(S(=O)(=O)N3CCOCC3)cc2)cc1	i	i	i	i	nt	nt
C=C/C=C(\C(C)=C(C)C)N(C(C)=O)C1=NCCCS1	i	i	64.7	i	i	i
CC(C)CO/N=C1\C[C@@H](O)[C@@H](O)[C@@H]2[C@@H]3C(=O)N(Cc4ccccc4)C(=O)[C@@H]3CC[C@H]12	i	i	i	nt	nt	nt
COC(=O)C(NC(=O)c1ccc(F)cc1)C12CC3CC(CC(C3)C1)C2 (stereo not drawn)	i	i	i	i	nt	nt
CC(C)(C)C1CCc2c(sc(NC(=O)c3cc4n(n3)C(C(F)(F)F)CC(c3ccccc3)N4)c2C#N)C1 (stereo not drawn)	i	i	i	i	nt	nt
CCc1ccc(CN2CCC(C(=O)N3CCCC3)CC2)cc1	i	i	58	i	i	i
COc1ccc([N+](=O)[O-])cc1N(CC(=O)O)S(C)(=O)=O	i	i	59	i	i	i
CCOc1cccc(OCCCN2CCNCC2)c1	i	i	54	i	i	i
CC(=O)c1ccc(N2CCN(CC(=O)NCc3cccs3)CC2)cc1	i	i	i	i	nt	nt
CCCN1CCCc2cc(CCNS(=O)(=O)c3cccs3)ccc21	i	i	58.5	i	i	i
c1ccc(-c2ccccc2OCCOCCN2CCNCC2)cc1	i	i	76	i	i	i
COc1ccc(CN2CCN(C3CCCC(C)C3)CC2)c(OC)c1OC (stereo not drawn)	i	i	54	i	i	i
COc1cc2c(cc1OC)C(C)N(C(=O)c1ccccc1Cl)CC2 (stereo not drawn)	i	i	i	i	nt	nt
CC(C)(C)n1ncc2c(=O)n(Cc3cccc(Cl)c3)cnc21	i	i	62	i	i	i
C=CCOc1ccc(C2C(C(=O)OCC)=C(C)N=c3s/c(=C/c4ccccc4O)c(=O)n32)cc1OCC (stereo not drawn)	i	i	i	i	nt	nt
OCCNc1nc(-c2cccs2)nc2nc[nH]c12	i	i	i	i	nt	nt
CN(C)C(CNCC(O)COc1ccccc1)c1cccs1 (stereo not drawn)	i	i	70.6	i	i	i
c1ccc(C2CCC(N3CCN(C4CCCCC4)CC3)CC2)cc1 (stereo not drawn)	i	i	i	i	nt	nt
Cc1ccc2nc(NC(=O)CCN3C(=O)C4C5C=CC(C5)C4C3=O)sc2c1 (stereo not drawn)	i	i	i	i	nt	nt
O=C1NC(=O)/C(=C\c2cccn2-c2ccc(C(=O)O)cc2)N1	i	i	66.1	i	i	i
COCCCNCCCOc1ccc(C)cc1[N+](=O)[O-]	i	i	64.4	i	i	i
COc1cccc(C(=O)N2CCN(Cc3c[nH]c4ccccc34)CC2)c1	i	i	72.9	i	i	i
SMILES	FBW7 activator	GPR151 ag	MITF primary	TEAD-YAP block	MITF inh conf	AS interf ctr
FC(F)(F)c1ccc(Cn2cnc3c(NCc4nc5ccccc5[nH]4)nc(Nc4ccc(-n5ccnc5)cc4)nc32)cc1	i	i	i	i	nt	nt
CN1CCN(CCCCOc2cccc(C=O)c2)CC1	i	i	61	i	i	i
O=C1c2ccccc2C(=O)N1Cc1cccnc1	i	i	i	i	nt	nt
COc1cc(CN2CCN(C(=O)c3ccncc3)CC2)cc(OC)c1OC	i	i	72	i	i	i
CC(=O)Nc1ccc(NC(=O)c2cc([N+](=O)[O-])ccc2Cl)cc1	i	i	i	i	nt	nt
CCOC(=O)CCc1c(C)c2ccc(OCC(=O)N3CCOCC3)c(C)c2oc1=O	i	i	i	i	nt	nt
COc1cccc(N2C(=O)NC(=O)/C(=C/C=C/c3ccco3)C2=O)c1	i	i	i	i	nt	nt
Clc1cc2c(c3ncccc13)OCN(Cc1ccco1)C2	i	i	i	i	nt	nt

Screening data deposited in PubChem BioAssay by The Scripps Research Institute Molecular Screening Center.
